# Test results: PubChem BioAssay (NCI)
# Compounds without any hit were thinned out: in the full panel of roughly 83,000, 20% have a hit.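 Negative percent growth values reflect cell death: -40 means 40% of the cells present at the start died, and -100 means all died.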 Unmarked numbers belong to inactive results. The source made the active and inactive calls. Rule for the calls: active = growth percent below 10; inactive = the rest.
# Legend:
# Assay in all cases: NCI-60 one-dose screen, 48 h (100 = growth as untreated, 0 = no growth, -100 = all killed)
# Settings in all cases: 10 µM unless noted
# [1] = test system: NCI-H23 lung
# [2] = test system: NCI-H226 lung
# [3] = test system: NCI-H322M lung
# [4] = test system: HOP-62 NSCLC
# [5] = test system: NCI-H460 lung
# [6] = test system: HOP-92 NSCLC
# [7] = test system: NCI-H522 lung
# [8] = test system: A549/ATCC NSCLC
# [9] = test system: 786-0 renal
# [10] = test system: COLO 205 colon
SMILES,growth [1],growth [2],growth [3],growth [4],growth [5],growth [6],growth [7],growth [8],growth [9],growth [10]
C=C(C[n+]1ccccc1)[C@@H]1CC[C@]2(C(=O)OC)CC[C@]3(C)[C@H](CC[C@@H]4[C@@]5(C)CC[C@H](O)C(C)(C)[C@@H]5CC[C@]43C)[C@@H]12,97.4%,89.5%,101%,93.5%,105%,82.9%,78%,105%,102%,102%
CCn1cc2c(cc1=O)-c1nc3ccccc3c3ccnc(c13)C2=O,27.6%,63.1%,76.3%,11.9%,2.86% (active),56.6%,39%,29%,69.1%,60.8%
O=C(Nc1ccc(F)cc1)Nc1ccc(CCO)cc1,104%,107%,97.7%,116%,106%,103%,93.8%,91.4%,109%,132%
O=C1CCc2c(sc3[nH]c(=S)n(Cc4ccccc4)c(=O)c23)C1,0.541% (active),51.2%,30.1%,10.2%,3.94% (active),-19.5% (active),2.03% (active),13.9%,30.9%,32.3%
CCCC(=O)Oc1ccc(/C(=C(/CC)Cc2ccccc2)c2ccc(OCCN3CCCC3)cc2)cc1,81.7%,96%,79.2%,82.8%,20.8%,79.1%,78.4%,67.8%,76.6%,-6.63% (active)
CCOc1ccc(Nc2nc(-c3c(C)nc4ncccn34)cs2)cc1,24.2%,52.1%,52.2%,17.9%,5.6% (active),18.2%,-6.3% (active),22.4%,9.74% (active),-60.8% (active)
CC/C=C\C[C@H](O)C/C=C1/C(=O)C=C[C@@H]1C/C=C\CCCC(N)=O,-38.3% (active),-39.7% (active),29.7%,-15.6% (active),-9.93% (active),37.6%,-19.3% (active),-23.5% (active),-24.2% (active),-27.8% (active)
CN[C@@]12CC3(C=CC(=O)C=C3)O[C@]1(Cc1ccc(OC)cc1)N(C)C(=O)N2,91%,89.4%,79.9%,114%,101%,94.4%,-23.6% (active),74.4%,84.2%,47.3%
Cc1ccn2c(-c3csc(Nc4cccc(O)c4)n3)c(C)nc2c1,25.5%,35.7%,58.4%,2.98% (active),13.7%,52.2%,-17.4% (active),38.9%,40.1%,-87.1% (active)
CCCNc1nc(SC)nc(-c2cccc(N)c2)c1C#N,93.2%,93.9%,95.8%,78.8%,101%,80.5%,92.9%,104%,102%,119%
COc1ccc2nc3cc(Cl)ccc3c(N3CCN(c4ccnc(N5CCN(C)CC5)n4)CC3)c2c1,34.6%,90.2%,94.2%,73.4%,64.7%,59.6%,-60.4% (active),83.4%,78.9%,-45.3% (active)
O=C(Nc1ccc(Nc2cc(Nc3ccccc3)ncn2)cc1)Nc1cc(C(F)(F)F)ccc1F,77.5%,94.7%,61.9%,68.6%,69.8%,49.3%,24.5%,48.1%,84.4%,64.4%
CC[C@H](CO)Nc1nc(NCc2ccccc2)n2ncc(C(C)C)c2n1,13.3%,10.3%,14.8%,3.3% (active),5.04% (active),-8.83% (active),1.9% (active),19.7%,-2.74% (active),-27% (active)
O=c1[nH]c(-c2ccccn2)nc2sc3c(c12)CCCCC3,56.9%,68.8%,48.5%,37.8%,18.8%,68.6%,20.8%,31.7%,60.4%,28%
Brc1cccc(-c2nc(-c3ccc4c(c3)OCCO4)co2)c1,71.3% [25 µM],78.2% [25 µM],90.7% [25 µM],57.9% [25 µM],25.2% [25 µM],80.4% [25 µM],24.5% [25 µM],56.3% [25 µM],78% [25 µM],50.5% [25 µM]
CN(C)c1ccc(/C=C\C2=[N+](C)c3ccccc3C2(C)C)cc1,7.51% (active),16.3%,23.7%,13.6%,4.52% (active),-15.6% (active),-23.7% (active),2.47% (active),18.1%,-78.8% (active)
Brc1cccc(-c2cc(-c3ccc4c(c3)OCCO4)[nH]n2)c1,42.5% [25 µM],25.2% [25 µM],46.2% [25 µM],20.4% [25 µM],10.3% [25 µM],62.8% [25 µM],-5.75% [25 µM] (active),25.7% [25 µM],40.8% [25 µM],-24.5% [25 µM] (active)
CCCCCCCCCCNC(=O)CCl,47.5%,85.7%,92.8%,81.3%,92.9%,36.2%,50.4%,93.6%,82.3%,116%
Cc1cccc(NC(=O)c2sc3nc4c(cc3c2N)C(=O)CCC4)c1,53.1%,56.6%,37.2%,42.9%,6.09% (active),64.5%,11.7%,31.4%,31.3%,3% (active)
COc1cnc2c(c1)C(=O)c1c-2n(CCCBr)c(=O)c2cc([N+](=O)[O-])ccc12,-5.87% (active),-1.66% (active),15.5%,3.86% (active),2.4% (active),26.5%,-18.4% (active),2.68% (active),5.26% (active),-26.2% (active)
Oc1ccc(Nc2nccc(-c3ccc4ccccc4c3)n2)cc1,30.7%,60.9%,44.4%,36.9%,14.8%,89.5%,30.9%,14.1%,40.1%,98%
COc1ccc(-c2cc(-c3ccc(N(C)C)cc3)nc(NC(=O)c3ccncc3)n2)cc1,91.8%,82.6%,87.8%,103%,99.7%,62.8%,90.7%,93.7%,97.1%,111%
COc1cnc2c(c1)C(=O)c1c-2n(CCCN2CCNCC2)c(=O)c2cc([N+](=O)[O-])ccc12,-63.6% (active),-59.4% (active),-72.2% (active),-67.2% (active),-42.3% (active),22.8%,-48.2% (active),-87.2% (active),-85.8% (active),14.4%
COc1ccc(/C=N\NC(=O)c2ccncc2)cc1O,93.8%,92.6%,99.3%,93%,109%,92.9%,81.4%,93.7%,93.7%,110%
CC1=CC(=O)CC(C)(C)[C@@]1(O)/C=C/[C@@H](C)O,89.7%,80.8%,103%,107%,112%,97%,92.7%,87.7%,102%,110%
CCCN(CCC)CN(CCC)CCC,96.5%,95.3%,97.6%,113%,107%,91.8%,101%,91.1%,94.8%,116%
CN(C)c1ccc(C2Nc3ccccc3-n3cccc32)cc1 (stereo not given),102%,82.8%,91.9%,107%,85.8%,89.7%,113%,98.3%,108%,96%
